This note sets out measurements from PubChem BioAssay (Tox21).

Records with an inconclusive call do not appear. Calls of active or inactive are those of the source. Unless noted, the call rests on the fitted dose curve; in most records, active means well fitted curve in the direction sought with a large enough effect in the repeat runs; inconclusive means weak or mixed curves; inactive means no such curve, though single readings can be large; an effect the other way counts as inactive or inconclusive.

A short description of assay [1]: qHTS assay for identifying genotoxic compounds that show differential cytotoxicity against isogenic chicken DT40 cell lines with known DNA damage response pathways - wild type cell line (AID 743012). Further: nearly all actives have a fitted effect of over 60% in size. The method, boiled down: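 Cytotoxicity in repair-proficient parental chicken DT40 cells serves as the comparator for Rad54/Ku70- and Rev3-deficient lines. Cells were exposed to compounds for 40 h at 37 C/5% CO2, and ATP-based luminescence (CellTiter-Glo) measured viability.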

Assay [2] is described as follows: qHTS assay for identifying genotoxic compounds that show differential cytotoxicity against isogenic chicken DT40 cell lines with known DNA damage response pathways - Rev3 mutant cell line (AID 743014). Further: nearly all actives have a fitted effect of over 55% in size.
Assay [3] is described as follows: qHTS assay for identifying genotoxic compounds that show differential cytotoxicity against isogenic chicken DT40 cell lines with known DNA damage response pathways - Rad54/Ku70 mutant cell line (AID 743015). Further: nearly all actives have a fitted effect of over 60% in size. In general terms: In qHTS, concentration-response curves come from the screen itself.
A short description of assay [4]: qHTS assay to identify small molecule antagonists of the androgen receptor (AR) signaling pathway using the MDA cell line - cell viability counter screen (AID 743041; further: nearly all actives have a fitted effect of over 45% in size). The method, boiled down:
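qHTS viability read-out; MDA-kb2 AR-luc; R1881-stimulated; 16 h exposure at 37C, 0% CO2; CellTiter-Fluor, 30 min; fluorescence intensity.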

Assay [5] is described as follows: qHTS assay to identify small molecule antagonists of the androgen receptor (AR) signaling pathway - cell viability counter screen (AID 743033; further: nearly all actives have a fitted effect of over 45% in size).
Assay [6] deals with Androgen receptor (Homo sapiens) (UniProt P10275). Nature of the assay: qHTS assay to identify small molecule antagonists of the androgen receptor (AR) signaling pathway (AID 743035; active means well fitted inhibition curve with a large enough effect in the signal ratio in the repeat runs, not every such curve was filed as active; the % refers to the signal ratio). The gist of the method:
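Steps: seed AR-UAS-bla GripTite HEK293 cells, incubate 4 h at 37C; pin in test compound, then add agonist R1881; incubate 16 h at 37C; add LiveBLAzer B/G FRET substrate, 2 h at room temperature; read fluorescence.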

The target is the same in assay [7]. Nature of the assay: qHTS assay to identify small molecule agonists of the androgen receptor (AR) signaling pathway (AID 743036; active means well fitted activation curve with a large enough effect in the signal ratio in the repeat runs, with a control signal flat, not every such curve was filed as active; the % refers to the signal ratio). The method, boiled down: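 AR-bla HEK293 cells, 2,000/well; 4 h preincubation 37C/5% CO2; compound (DMSO) 16 h at 37C; LiveBLAzer B/G FRET substrate 2 h RT; fluorescence intensity read-out.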
Assay [8] shares this target. Nature of the assay: qHTS assay to identify small molecule agonists of the androgen receptor (AR) signaling pathway using the MDA cell line (AID 743040; further: nearly all actives have a fitted effect of over 20% in size). The method, boiled down:
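Agonist activity is measured as luciferase luminescence in human MDA-kb2 cells whose MMTV reporter responds to both AR and GR. Compounds in DMSO incubate 16 h at 37C, 0% CO2, and ONE-Glo is read after 30 min.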

For assay [9] the target is unchanged. Nature of the assay: qHTS assay to identify small molecule antagonists of the androgen receptor (AR) signaling pathway using the MDA cell line (AID 743042; further: nearly all actives have a fitted effect of over 55% in size). The gist of the method:
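MDA-kb2 cells (human breast carcinoma, stably carrying an MMTV-luciferase reporter responsive to AR and GR) were plated at 3,000 cells/well and preincubated 5 hr at 37C, then given compound plus R1881 agonist for 16 h. ONE-Glo luminescence was read.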
Potency means the concentration at half of the fitted maximal effect.

Chain of Androgen receptor (Homo sapiens) (P10275 whole entry, looked up): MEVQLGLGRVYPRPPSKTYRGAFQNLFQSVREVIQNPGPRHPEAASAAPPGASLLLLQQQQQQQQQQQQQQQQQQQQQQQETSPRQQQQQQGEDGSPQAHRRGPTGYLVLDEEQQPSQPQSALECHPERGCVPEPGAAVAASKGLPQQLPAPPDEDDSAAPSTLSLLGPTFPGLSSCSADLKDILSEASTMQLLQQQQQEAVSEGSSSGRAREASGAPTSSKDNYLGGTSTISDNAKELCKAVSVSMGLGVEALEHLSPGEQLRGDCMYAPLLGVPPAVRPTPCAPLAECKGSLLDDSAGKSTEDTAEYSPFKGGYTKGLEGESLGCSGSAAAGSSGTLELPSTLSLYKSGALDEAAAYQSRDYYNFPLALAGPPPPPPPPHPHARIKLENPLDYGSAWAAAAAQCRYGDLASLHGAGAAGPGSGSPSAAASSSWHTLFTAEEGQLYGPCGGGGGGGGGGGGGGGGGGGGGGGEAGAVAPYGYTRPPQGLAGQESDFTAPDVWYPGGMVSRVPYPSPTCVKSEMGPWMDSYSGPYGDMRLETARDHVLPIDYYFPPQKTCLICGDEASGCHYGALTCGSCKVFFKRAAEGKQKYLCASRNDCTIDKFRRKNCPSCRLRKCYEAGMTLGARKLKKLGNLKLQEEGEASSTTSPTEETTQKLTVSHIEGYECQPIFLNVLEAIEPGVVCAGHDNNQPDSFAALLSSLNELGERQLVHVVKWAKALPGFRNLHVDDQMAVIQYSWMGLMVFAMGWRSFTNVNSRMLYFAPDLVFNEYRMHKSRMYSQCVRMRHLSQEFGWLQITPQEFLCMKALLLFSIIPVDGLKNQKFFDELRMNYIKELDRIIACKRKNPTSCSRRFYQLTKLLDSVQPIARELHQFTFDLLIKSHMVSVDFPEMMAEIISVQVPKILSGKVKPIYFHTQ

Regarding `CCCCCCCC(=O)CC[C@@H]1[C@@H](C/C=C\CCCC(=O)OC(C)C)[C@@H](O)C[C@H]1O`, the Potency in [1] is 8.41 µM (active); in assay [2], 21.1 µM (active); in assay [3], 13.3 µM (active). For the same compound, in [4], the Potency entry is “inactive”.
Turning to `C=C1/C(=C\C=C2/CCC[C@]3(C)[C@@H]([C@H](C)OCCC(C)(C)O)CC[C@@H]23)C[C@@H](O)C[C@@H]1O`, the Potency is 8.41 µM (active) in assay [1], 13.3 µM (active) in assay [2] and 13.3 µM (active) in [3]. In addition, the Potency entry in assay [5] and in [4] was “inactive” each time.
Consider `COc1cc(/C=C/C(=O)N2CCN(CC(=O)N3CCCC3)CC2)cc(OC)c1OC`, for which the Potency result in [1], in [3], in assay [5], in assay [6], in assay [7] and in [8] was “inactive” throughout. For the same compound, the Potency entry in assay [4] and in assay [9] was “inactive” in each case.
As for `CC[C@@]1(O)C(=O)OCc2c1cc1n(c2=O)Cc2cc3c([N+](=O)[O-])cccc3nc2-1`, the Potency in assay [1] was 0.119 µM (active); in assay [2] it was 0.0944 µM (active); in assay [3] it was 0.0841 µM (active). Moreover, the Potency result in [5] was “inactive”.
On to `CC(CN(C)C)CN1c2ccccc2Sc2ccc(C(F)(F)F)cc21` (stereo not given), for which the Potency is 5.96 µM (active) in assay [1], 7.5 µM (active) in assay [2] and 9.44 µM (active) in assay [3]. For the same compound, the Potency entry in assay [5] and in [4] was “inactive” each time.
For the compound `COc1cc([C@@H]2c3cc4c(cc3C(O[C@@H]3O[C@@H]5COC(c6cccs6)O[C@H]5[C@H](O)[C@H]3O)C3COC(=O)[C@@H]32)OCO4)cc(OC)c1O` (stereo not given in full), the Potency in [1] was 0.0119 µM (active); in assay [2], 0.0119 µM (active); in assay [3], 0.0011 µM (active); in [5], 0.301 µM (active). For the same compound, the Potency entry in assay [4] was “inactive”.
For the compound `CC(C)C(=O)OCC(=O)[C@@]12O[C@H](C3CCCCC3)O[C@@H]1C[C@H]1[C@@H]3CCC4=CC(=O)C=C[C@]4(C)[C@H]3[C@@H](O)C[C@@]12C`, the Potency result in assay [2], in assay [5] and in assay [4] was “inactive” throughout.
On to `CCCCCCCCCCCCCCCC(=O)O[C@@H]1CC(C)=C(/C=C/C(C)=C/C=C/C(C)=C/C=C/C=C(C)/C=C/C=C(C)/C=C/C2=C(C)C[C@@H](OC(=O)CCCCCCCCCCCCCCC)CC2(C)C)C(C)(C)C1`, for which the Potency result in assay [2], in assay [3], in [5] and in [4] was “inactive” throughout.
Consider `O=[N+]([O-])c1c(Cl)cccc1-c1c[nH]cc1Cl`, for which the Potency in [1] is 18.8 µM (active); in assay [2] it was 23.7 µM (active); in assay [3], 26.6 µM (active). The Potency result in assay [4] was “inactive”.
With `O=C1CSC2(CCN(CCCN3c4ccccc4Sc4ccc(Cl)cc43)CC2)N1`, the Potency in assay [1] was 5.96 µM (active); in [2], 7.5 µM (active); in assay [3], 8.41 µM (active); in assay [6] it was 21.3 µM (active). The Potency result in assay [8] and in assay [4] was “inactive” in each case.
As for `CC(C)N1CCN(c2ccc(OC[C@H]3CO[C@](Cn4cncn4)(c4ccc(Cl)cc4Cl)O3)cc2)CC1`, the Potency in assay [2] is 5.07 µM (active); in assay [3] it was 6.39 µM (active). Moreover, the Potency result in assay [5] and in [4] was “inactive” in each case.
Regarding `CCOc1ccc(N=Nc2ccc(N)cc2N)cc1`, the figures for the Potency in assay [3], in assay [8] and in assay [4] were 21.1 µM (active), 0.473 µM (active) and 15 µM (active), respectively. The Potency entry in [5] and in [9] was “inactive” each time.
For the compound `CC1=C(/C=C/C(C)=C/C=C/C(C)=C/C=C/C=C(C)/C=C/C=C(C)/C=C/C2=C(C)C[C@@H](O)CC2(C)C)C(C)(C)C[C@H](O)C1`, the Potency in [1] is 7.5 µM (active); in assay [3] it was 11.9 µM (active); in [9], 29.8 µM (active). The Potency entry in [5], in assay [8] and in [4] was “inactive” each time.
Take `CCN(CC)CCOc1ccc(-c2nc3cc(Cl)ccc3s2)cc1`: the Potency in [1] was 0.944 µM (active); in assay [2] it was 1.06 µM (active); in [3] it was 1.06 µM (active); in assay [5], 23.9 µM (active).
For the compound `CCC(=O)O[C@H]1CC[C@H]2[C@@H]3CCc4cc(O)ccc4[C@H]3CC[C@]12C`, the Potency was 23.7 µM (active) in [1]; 21.1 µM (active) in assay [2]; 23.7 µM (active) in assay [3]; 3.01 µM (active) in [7]; 4.73 µM (active) in assay [8]. Moreover, the Potency entry in assay [5], in assay [4] and in assay [9] was “inactive” in each case.
`CO[C@@]1(NC(=O)C2SC(=C(C(N)=O)C(=O)O)S2)C(=O)N2C(C(=O)O)=C(CSc3nnnn3C)CS[C@@H]21` (stereo not given in full): the Potency result in assay [2], in assay [3], in assay [5] and in assay [4] was “inactive” throughout.
`CO[C@H]1C=CO[C@@]2(C)Oc3c(C)c(O)c4c(O)c(c(/C=N/N5CCN(C6CCCC6)CC5)c(O)c4c3C2=O)NC(=O)/C(C)=C\C=C[C@H](C)[C@H](O)[C@@H](C)[C@@H](O)[C@@H](C)[C@H](OC(C)=O)[C@@H]1C`: the Potency in [1] was 3.35 µM (active); in assay [2], 8.41 µM (active); in assay [3], 4.22 µM (active); in [4], 23.7 µM (active). In assay [5], the Potency result is “inactive”.
The matching figures for `C#C[C@]1(O)CC[C@H]2[C@@H]3CCC4=CCCC[C@@H]4[C@H]3C(=C)C[C@@]21CC`: 13.3 µM (active), 15 µM (active), 21.1 µM (active), “inactive” and “inactive”.
Turning to `OCC(S)CS` (stereo not given), the Potency was 16.8 µM (active) in [1], 18.8 µM (active) in [2] and 8.41 µM (active) in [3]. Also, the Potency entry in [5], in assay [6] and in assay [8] was “inactive” throughout.
Regarding `CN(C)C(=O)CCSC(SCCC(=O)O)c1cccc(/C=C/c2ccc3ccc(Cl)cc3n2)c1` (stereo not given), the Potency result in assay [5], in assay [8] and in assay [9] was “inactive” in each case.
With `CC(C)[C@@H](N)C(=O)O`, the Potency entry in assay [1], in [3], in assay [5] and in assay [4] was “inactive” in each case.
Consider `NC(=O)C[C@@H](N)C(=O)O`, for which the Potency entry in [1], in assay [2], in assay [3] and in assay [5] was “inactive” each time.
Take `Nc1ncnc2c1ncn2[C@@H]1O[C@H](COP(=O)(O)OP(=O)(O)OP(=O)(O)O)[C@@H](O)[C@H]1O`: the Potency entry in assay [1], in assay [2], in [3], in assay [5] and in assay [4] was “inactive” in each case.
Regarding `C=C1C(=C/C=C2\CCC[C@]3(C)[C@@H]([C@H](C)CCCC(C)(C)O)CC[C@@H]23)C[C@@H](O)C[C@@H]1O`, the figures for the Potency in assay [1], in assay [2] and in assay [3] were 5.96 µM (active), 11.9 µM (active) and 10.6 µM (active), respectively. Also, the Potency entry in [5] is “inactive”.
